# Results reported in PubChem BioAssay.
# Activity calls are given as the source filed them. Rule as the data show it, unless noted: active = inhibition above about 28%; inactive = the rest.
# Assays:
# [1] = biological target: Nuclear receptor coactivator 3 (Homo sapiens) (UniProt Q9Y6Q9); test: SRC3 coactivator transcriptional activity inhibitors, confirmation, cell-based, luminescence, quadruplicate (AID 588792;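 active = mean inhibition over 43.08%, the solvent-only control mean plus 3 SD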;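 also: 0% = DMSO treated cells and 100% = gossypol at 36 µM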); conditions: HEK293 GAL4-SRC3 luciferase reporter, at 3.6 µM, hits give high values
# [2] = tested on: transactivating tegument protein VP16 (Human herpesvirus 1), Gal4-VP16 luciferase reporter; test: VP16 transactivation inhibitors, counter-screen for SRC3 inhibitor project, cell-based, luminescence, high throughput (AID 588794; in the data active = inhibition above about 30%); conditions: mammalian cells, VP16-driven luciferase reporter luminescence; at 3.6 µM; hits give high values
# [3] = biological target: Nuclear receptor coactivator 1 (Homo sapiens) (UniProt Q15788); test: SRC1 coactivator transcriptional activity inhibitors, confirmation, cell-based, luminescence, quadruplicate (AID 588820;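 active = mean inhibition above 46.68%, the untreated control wells mean plus 3 SD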;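 also: 0% = DMSO wells and 100% = gossypol 36 µM treated wells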); conditions: HEK293 GAL4-SRC1 luciferase reporter, at 3.6 µM, hits give high values
# [4] = VP16 transactivation inhibitors, counter-screen for SRC1 inhibitor project, cell-based, luminescence, high throughput (AID 588824; in the data active = inhibition above about 25%); conditions: cell-based VP16 transactivation luciferase luminescence; at 3.6 µM; hits give high values
# [5] = StAR promoter reporter inhibitors, counter-screen for LRH-1 inverse agonist project, cell-based, luminescence, high throughput (AID 651611); conditions: StAR promoter luciferase reporter counterscreen, at 3.6 µM, hits give high values
# [6] = biological target: Nuclear receptor subfamily 5 group A member 2 (Homo sapiens) (UniProt O00482); test: LRH-1 (NR5A2) inverse agonists, retest, confirmation, cell-based, luminescence (AID 651613; in the data active = inhibition above about 42%;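 also: HEK293T cells co-transfected with LRH-1 and StAR promoter luciferase reporter; 0% = vehicle wells and 100% = parental cells lacking receptor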); conditions: cell-based LRH-1 luciferase reporter, inverse agonism; at 3.6 µM; hits give high values
# [7] = biological target: Steroidogenic factor 1 (Homo sapiens) (UniProt Q13285); test: SF1 (NR5A1) inverse agonists, counter-screen for LRH-1 inverse agonist project, cell-based, luminescence, high throughput (AID 651614; in the data active = inhibition above about 44%;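 also: cells cotransfected with StAR promoter reporter and SF1 expression vector; 0% = vehicle on cells with receptor and 100% = vehicle on cells lacking receptor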); conditions: cell-based SF1 luciferase reporter, at 3.6 µM, hits give high values
# [8] = VP16 transactivation reporter inhibitors, counter-screen for LRH-1 inverse agonist project, cell-based, luminescence, high throughput (AID 651615; in the data active = inhibition above about 33%); conditions: Gal4-VP16 luciferase reporter cells, at 3.6 µM, hits give high values
# Chain of Nuclear receptor subfamily 5 group A member 2 (Homo sapiens) (O00482 whole entry, looked up): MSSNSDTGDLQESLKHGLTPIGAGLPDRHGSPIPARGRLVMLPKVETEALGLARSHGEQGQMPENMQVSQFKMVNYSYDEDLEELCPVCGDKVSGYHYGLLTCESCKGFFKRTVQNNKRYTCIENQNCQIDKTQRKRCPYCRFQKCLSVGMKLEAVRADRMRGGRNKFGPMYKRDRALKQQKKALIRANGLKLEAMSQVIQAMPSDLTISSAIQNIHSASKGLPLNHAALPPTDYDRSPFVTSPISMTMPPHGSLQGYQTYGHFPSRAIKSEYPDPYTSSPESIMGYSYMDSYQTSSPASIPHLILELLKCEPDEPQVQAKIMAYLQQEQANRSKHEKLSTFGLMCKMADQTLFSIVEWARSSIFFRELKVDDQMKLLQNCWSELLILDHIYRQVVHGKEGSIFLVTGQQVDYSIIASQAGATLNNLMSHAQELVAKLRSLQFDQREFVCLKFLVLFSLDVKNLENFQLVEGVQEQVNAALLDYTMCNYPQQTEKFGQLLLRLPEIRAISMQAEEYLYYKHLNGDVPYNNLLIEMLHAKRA
# Chain of Nuclear receptor coactivator 3 (Homo sapiens) (Q9Y6Q9 whole entry, looked up, the tested form may be a part): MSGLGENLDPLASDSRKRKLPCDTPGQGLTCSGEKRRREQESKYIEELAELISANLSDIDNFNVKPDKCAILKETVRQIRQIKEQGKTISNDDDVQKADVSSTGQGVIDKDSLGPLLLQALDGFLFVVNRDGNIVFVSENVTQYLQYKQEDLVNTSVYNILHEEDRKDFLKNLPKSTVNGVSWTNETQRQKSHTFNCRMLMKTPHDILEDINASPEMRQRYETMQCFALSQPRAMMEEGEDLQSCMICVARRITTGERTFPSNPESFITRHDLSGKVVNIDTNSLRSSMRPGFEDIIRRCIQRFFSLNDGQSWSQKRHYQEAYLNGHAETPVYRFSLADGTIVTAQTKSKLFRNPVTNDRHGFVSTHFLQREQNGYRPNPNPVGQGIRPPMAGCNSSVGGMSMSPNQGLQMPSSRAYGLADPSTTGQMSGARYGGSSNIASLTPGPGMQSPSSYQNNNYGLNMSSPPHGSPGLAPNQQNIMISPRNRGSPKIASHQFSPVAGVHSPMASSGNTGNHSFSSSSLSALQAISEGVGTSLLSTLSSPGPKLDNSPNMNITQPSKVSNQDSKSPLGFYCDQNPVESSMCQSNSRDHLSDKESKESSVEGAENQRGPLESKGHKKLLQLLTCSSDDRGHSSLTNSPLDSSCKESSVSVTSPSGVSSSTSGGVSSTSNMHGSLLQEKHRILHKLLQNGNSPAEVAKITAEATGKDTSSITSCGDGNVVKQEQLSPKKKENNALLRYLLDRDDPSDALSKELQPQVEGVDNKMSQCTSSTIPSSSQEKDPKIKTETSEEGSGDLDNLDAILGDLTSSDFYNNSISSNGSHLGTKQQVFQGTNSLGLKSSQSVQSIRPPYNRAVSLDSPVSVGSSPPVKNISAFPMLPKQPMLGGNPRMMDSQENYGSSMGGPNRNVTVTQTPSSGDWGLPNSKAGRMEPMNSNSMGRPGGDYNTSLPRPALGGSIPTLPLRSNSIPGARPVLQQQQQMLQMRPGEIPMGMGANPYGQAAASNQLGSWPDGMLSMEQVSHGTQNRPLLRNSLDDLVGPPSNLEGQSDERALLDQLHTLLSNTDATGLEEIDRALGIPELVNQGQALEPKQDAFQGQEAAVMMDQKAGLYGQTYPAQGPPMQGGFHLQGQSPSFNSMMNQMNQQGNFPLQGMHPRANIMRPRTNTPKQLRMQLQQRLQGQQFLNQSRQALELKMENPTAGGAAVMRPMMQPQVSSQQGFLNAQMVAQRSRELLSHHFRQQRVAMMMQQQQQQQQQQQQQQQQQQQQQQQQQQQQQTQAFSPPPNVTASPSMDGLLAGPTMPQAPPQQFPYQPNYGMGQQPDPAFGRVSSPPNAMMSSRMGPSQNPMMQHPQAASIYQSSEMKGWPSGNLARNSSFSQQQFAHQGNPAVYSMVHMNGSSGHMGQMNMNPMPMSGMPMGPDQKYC
# Chain of Steroidogenic factor 1 (Homo sapiens) (Q13285 whole entry, looked up, the tested form may be a part): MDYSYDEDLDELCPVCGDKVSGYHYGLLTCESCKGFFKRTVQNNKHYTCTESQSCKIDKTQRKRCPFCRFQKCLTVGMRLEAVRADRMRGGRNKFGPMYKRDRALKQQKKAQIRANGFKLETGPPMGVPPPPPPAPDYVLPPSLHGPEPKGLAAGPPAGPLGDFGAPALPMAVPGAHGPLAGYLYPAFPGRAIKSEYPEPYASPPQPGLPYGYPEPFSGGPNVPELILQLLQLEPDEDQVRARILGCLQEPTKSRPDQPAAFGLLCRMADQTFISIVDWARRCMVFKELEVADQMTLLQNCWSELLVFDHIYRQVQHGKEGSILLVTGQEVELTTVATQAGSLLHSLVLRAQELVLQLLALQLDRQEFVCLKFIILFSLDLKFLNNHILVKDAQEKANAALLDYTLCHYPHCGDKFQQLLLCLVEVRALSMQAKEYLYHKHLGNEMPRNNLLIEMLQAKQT
# Chain of Nuclear receptor coactivator 1 (Homo sapiens) (Q15788 whole entry, looked up, the tested form may be a part): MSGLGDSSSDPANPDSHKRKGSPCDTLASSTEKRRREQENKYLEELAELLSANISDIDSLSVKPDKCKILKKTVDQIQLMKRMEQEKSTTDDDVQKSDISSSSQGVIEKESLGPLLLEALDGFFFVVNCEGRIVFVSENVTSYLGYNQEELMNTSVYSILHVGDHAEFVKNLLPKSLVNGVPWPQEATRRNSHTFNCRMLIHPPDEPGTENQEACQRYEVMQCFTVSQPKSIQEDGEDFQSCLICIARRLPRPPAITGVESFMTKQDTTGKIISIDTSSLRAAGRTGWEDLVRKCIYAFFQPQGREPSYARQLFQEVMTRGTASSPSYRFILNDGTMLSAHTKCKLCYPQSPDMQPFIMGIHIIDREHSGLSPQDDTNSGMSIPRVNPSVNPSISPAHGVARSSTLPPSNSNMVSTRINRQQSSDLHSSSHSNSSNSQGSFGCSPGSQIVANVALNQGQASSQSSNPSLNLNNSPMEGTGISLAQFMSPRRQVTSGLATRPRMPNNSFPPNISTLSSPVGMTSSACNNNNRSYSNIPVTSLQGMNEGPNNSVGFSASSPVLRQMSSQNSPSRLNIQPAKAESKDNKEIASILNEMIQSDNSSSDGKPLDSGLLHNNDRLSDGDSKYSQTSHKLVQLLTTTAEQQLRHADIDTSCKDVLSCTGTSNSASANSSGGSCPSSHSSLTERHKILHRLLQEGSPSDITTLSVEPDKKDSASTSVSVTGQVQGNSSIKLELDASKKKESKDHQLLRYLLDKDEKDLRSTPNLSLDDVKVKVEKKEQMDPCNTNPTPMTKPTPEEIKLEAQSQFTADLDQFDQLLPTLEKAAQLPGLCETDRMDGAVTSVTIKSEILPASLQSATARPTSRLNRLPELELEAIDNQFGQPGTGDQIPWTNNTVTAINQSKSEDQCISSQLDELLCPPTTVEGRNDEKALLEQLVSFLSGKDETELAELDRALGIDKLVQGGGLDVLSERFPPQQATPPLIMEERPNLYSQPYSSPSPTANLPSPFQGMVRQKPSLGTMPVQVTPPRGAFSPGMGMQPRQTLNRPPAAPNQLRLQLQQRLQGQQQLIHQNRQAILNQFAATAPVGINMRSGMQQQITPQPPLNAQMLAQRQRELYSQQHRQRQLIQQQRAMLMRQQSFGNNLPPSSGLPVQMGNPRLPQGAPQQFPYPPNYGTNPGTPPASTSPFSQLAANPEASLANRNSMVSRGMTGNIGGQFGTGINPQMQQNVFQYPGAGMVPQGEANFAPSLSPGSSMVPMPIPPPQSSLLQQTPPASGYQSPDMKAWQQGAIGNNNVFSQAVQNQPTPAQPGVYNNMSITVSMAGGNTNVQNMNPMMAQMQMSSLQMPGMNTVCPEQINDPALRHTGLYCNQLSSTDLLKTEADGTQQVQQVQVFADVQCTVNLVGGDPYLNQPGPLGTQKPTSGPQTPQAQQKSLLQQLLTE
SMILES,inhibition [1],inhibition [2],inhibition [3],inhibition [4],inhibition [5],inhibition [6],inhibition [7],inhibition [8]
Cn1c2c(c(=O)n(C)c1=O)C(C(F)(F)F)(C(F)(F)F)N=C(c1ccc(Cl)cc1)N2,77.8% (active),85.7% (active),42.6% (inactive),83.9% (active),80.6% (active),104% (active),93.6% (active),86.7% (active)
O=C(c1ccccc1)c1nn(-c2ccc(Cl)cc2)c(=O)cc1C(F)(F)F,65.3% (active),62.6% (active),21.8% (inactive),51.2% (active),73.3% (active),72.6% (active),70% (active),74.8% (active)
CN(Cc1cnc2nc(N)nc(N)c2n1)c1ccc(C(=O)N[C@@H](CCC(=O)O)C(=O)O)cc1,66.7% (active),12.6% (inactive),35% (inactive),8.93% (inactive),76.9% (active),54.9% (active),55.4% (active),22.7% (inactive)
N=c1c2c(-c3ccccc3)c(-c3ccccc3)n(Cc3ccco3)c2ncn1CCO,23.5% (inactive),54.5% (active),41% (inactive),56.2% (active),54.3% (active),64.8% (active),64% (active),74.8% (active)
CCCCCCCC[n+]1cccc2c3ccccc3ccc21,78.5% (active),81.6% (active),59.1% (active),83.7% (active),77% (active),107% (active),92.8% (active),93.8% (active)
Cc1cc(OCc2nc(N)nc(N)c2-c2ccc(Cl)c(Cl)c2)ccc1[N+](=O)[O-],52.2% (active),30.6% (active),71.3% (active),30.1% (active),70.7% (active),69.5% (active),63.5% (active),42% (active)
O=C(N/N=C(\c1ccccc1)c1cccnc1)c1cccc(F)c1,37.5% (inactive),31.2% (active),31% (inactive),43% (active),84% (active),97.7% (active),85.7% (active),58.5% (active)
N=c1c2c(n(Cc3ccc(F)cc3)c3c1CCC3)CCCC2,27.9% (inactive),61.5% (active),13.6% (inactive),48% (active),41.4% (active),101% (active),70.9% (active),61.2% (active)
Cc1ccc(-c2cc3cccc[n+]3cc2-c2ccc(C)cc2)cc1,72.3% (active),53.5% (active),35.9% (inactive),64.4% (active),56.9% (active),91.7% (active),83.4% (active),79.4% (active)
COc1cc(NS(C)(=O)=O)ccc1Nc1c2ccccc2nc2ccccc12,63.6% (active),-6.87% (inactive),61.1% (active),-3.17% (inactive),46.6% (active),108% (active),52% (active),78.8% (active)
CC(=O)c1cccc(N=c2scc(-c3ccc(S(=O)(=O)N4CCOCC4)cc3)n2CCO)c1,21.9% (inactive),47.4% (active),-14.3% (inactive),49.4% (active),35.2% (active),63.3% (active),69.7% (active),61.1% (active)
CCCCCCCn1c2c(c(=N)c3ccccc31)CCC2,71.2% (active),79.5% (active),61.5% (active),79.1% (active),70.8% (active),111% (active),91.2% (active),94.7% (active)
Cc1onc(-c2ccccc2)c1C(=O)NC(=S)NNC(=O)c1ccc(O)cc1O,55.7% (active),75.7% (active),69.8% (active),80.5% (active),62.8% (active),95.8% (active),85.6% (active),83.5% (active)
CC(=O)NC(c1ccc2ccccc2c1)c1ccc2cccnc2c1O (centres undefined),81.5% (active),79.2% (active),70.4% (active),74.3% (active),86.3% (active),104% (active),87.6% (active),79.9% (active)
CC(=NNC(=S)Nc1cccc(C)c1)c1ccccn1,65.8% (active),67.1% (active),1.68% (inactive),66.7% (active),85.1% (active),99.3% (active),92.4% (active),68.8% (active)
O=C(/C=C/c1ccc(O)cc1)c1ccc(NC2=C(N3CCCCC3)C(=O)c3ccccc3C2=O)cc1,33.2% (inactive),26.1% (inactive),22.5% (inactive),36.1% (active),-1.86% (inactive),76.3% (active),17.3% (inactive),67.4% (active)
CC(C)(C)N(Cc1ccc2c(c1)OCO2)C(=O)/C=C\S(=O)c1ccccc1 (centres undefined),45% (active),38.2% (active),17.8% (inactive),38.1% (active),34.7% (active),56.4% (active),68.2% (active),61.6% (active)
Cc1nc2ccc(NC(=O)c3cccs3)cc2c(=O)n1Cc1ccc(Cl)cc1,4.95% (inactive),15.8% (inactive),-3.3% (inactive),23.8% (inactive),27.4% (inactive),52.7% (active),55% (active),40.8% (active)
CC(C)CC(=NNC(=O)c1ccncc1)c1cc(Cl)ccc1O,80.1% (active),72.5% (active),65.2% (active),78.7% (active),88.6% (active),101% (active),92.5% (active),85.7% (active)
CC[n+]1c(/C=C/N(C)c2ccccc2)oc2ccccc21,34.7% (inactive),55.8% (active),16.9% (inactive),55.2% (active),31.9% (active),82% (active),69% (active),73.2% (active)
Cc1cccc2cc(-c3ccccc3)c(-c3ccccc3)c[n+]12,4.1% (inactive),37% (active),5.14% (inactive),40.4% (active),18.2% (inactive),106% (active),63.2% (active),81.7% (active)
Cc1ccccc1CN1CC2=C(CCN(Cc3ccccc3)C2=O)N2CCN=C12,47.9% (active),70.7% (active),53.7% (active),66.9% (active),76.9% (active),96.3% (active),88.7% (active),77.8% (active)
Cc1cccn2c(=O)c3cc(C(=O)NCCN4CCOCC4)c(=N)n(Cc4ccc(F)cc4)c3nc12,36.9% (inactive),41.6% (active),44.4% (inactive),28.3% (active),45.4% (active),73.9% (active),61.6% (active),60.1% (active)
CCC1(O)C(=O)OCc2c1cc1n(c2=O)Cc2cc3c(N)cccc3nc2-1 (centres undefined),89.6% (active),77.9% (active),54.4% (active),71.3% (active),83.6% (active),104% (active),92.1% (active),79.6% (active)
COCCn1c(C)cc(C(=O)COC(=O)c2ccccc2Br)c1C,71.7% (active),57% (active),46.2% (inactive),36.7% (active),57.1% (active),-4.05% (inactive),50.9% (active),16.6% (inactive)
COc1ccccc1N1CCN(Cc2cc(Br)c(O)c3ncccc23)CC1,21.4% (inactive),3.52% (inactive),-1.06% (inactive),-1.42% (inactive),23.9% (inactive),23.9% (inactive),42.8% (active),21.7% (inactive)
CC1CN(S(=O)(=O)c2ccc(C(=O)NCCCn3ccnc3)cc2)CC(C)O1 (centres undefined),87.8% (active),47.5% (active),67.9% (active),30.4% (active),87.1% (active),99.2% (active),95.5% (active),81.1% (active)
Cc1cc([N+](=O)[O-])nn1Cc1ccc(C(=O)N/N=C/c2ccc(O)cc2O)cc1,54.5% (active),63.4% (active),48.5% (active),66.9% (active),80.8% (active),97% (active),88.1% (active),87.9% (active)
